In PubChem BioAssay AID1159580 (chemical genetic matrix, 2015):
About 2,000 (36%) of roughly 5,500 compounds were called active. Roughly 18% stayed inconclusive and do not appear here. No stated cut-off is given here; in the data, active means normalized growth mostly below about 0.91 (no sharp cut-off); inconclusive means no clear call, values can overlap the other calls; inactive means mostly above about 0.92. The list shows a part of the results.

Experiment: chemical genetic growth profiling, strain panel (AID 1159580);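 further: tested at 20 µM; growth read once vehicle control cultures reached saturation at 30 °C; 1 = growth at the plate median or of vehicle wells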
Settings: growth OD

Measured: normalized growth

Oc1c(I)cc(I)c2cccnc12
active: S. cerevisiae deletion strains, locus YJL187C, strain SWE1, stronger effect = lower value 0.0737 | S. cerevisiae deletion strains, locus YJR043C, strain POL32, stronger effect = lower value 0.08 | S. cerevisiae deletion strains, locus YJR066W, strain TOR1, stronger effect = lower value 0.106 | S. cerevisiae deletion strains, locus YKL009W, strain mrt4, stronger effect = lower value 0.274 | S. cerevisiae deletion strains, locus YKL068W, stronger effect = lower value 0.479 | S. cerevisiae deletion strains, locus YKL085W, strain MDH1 (second series), stronger effect = lower value 0.253 | S. cerevisiae deletion strains, locus YKL085W, strain MDH1, stronger effect = lower value 0.253 | S. cerevisiae deletion strains, locus YKL160W, strain elf1, stronger effect = lower value 0.0775 | S. cerevisiae deletion strains, locus YKL190W, strain CNB1, stronger effect = lower value 0.0667 | S. cerevisiae deletion strains, locus YKR001C, strain vps1, stronger effect = lower value 0.1 | S. cerevisiae deletion strains, locus YKR026C, strain gcn3, stronger effect = lower value 0.0967 | S. cerevisiae deletion strains, locus YKR091W, strain srl3, stronger effect = lower value 0.129 | S. cerevisiae deletion strains, locus YLL001W, strain dnm1, stronger effect = lower value 0.085 | S. cerevisiae deletion strains, locus YLL026W, stronger effect = lower value 0.652 | S. cerevisiae deletion strains, locus YLL041C, strain sdh2, stronger effect = lower value 0.083 | S. cerevisiae deletion strains, locus YLR027C, strain aat2, stronger effect = lower value 0.0875 | S. cerevisiae deletion strains, locus YLR039C, strain RIC1, stronger effect = lower value 0.156 | S. cerevisiae deletion strains, locus YLR058C, strain SHM2, stronger effect = lower value 0.0693 | S. cerevisiae deletion strains, locus YLR102C, strain apc9, stronger effect = lower value 0.0939 | S. cerevisiae deletion strains, locus YLR113W, strain HOG1, stronger effect = lower value 0.128 | S. cerevisiae deletion strains, locus YLR221C, strain rsa3, stronger effect = lower value 0.118 | S. cerevisiae deletion strains, locus YLR258W, strain gsy2, stronger effect = lower value 0.0729 | S. cerevisiae deletion strains, locus YLR262C, strain YPT6 (second series), stronger effect = lower value 0.109 | S. cerevisiae deletion strains, locus YLR262C, strain YPT6, stronger effect = lower value 0.184 | S. cerevisiae deletion strains, locus YLR268W, strain sec22, stronger effect = lower value 0.104 | S. cerevisiae deletion strains, locus YLR320W, strain mms22, stronger effect = lower value 0.111 | S. cerevisiae deletion strains, locus YLR330W, strain CHS5, stronger effect = lower value 0.0767 | S. cerevisiae deletion strains, locus YLR342W, strain FKS1 (second series), stronger effect = lower value 0.0828 | S. cerevisiae deletion strains, locus YLR342W, strain FKS1, stronger effect = lower value 0.0814 | S. cerevisiae deletion strains, locus YLR357W, strain rsc2, stronger effect = lower value 0.178 | S. cerevisiae deletion strains, locus YLR370C, strain arc18, stronger effect = lower value 0.0851 | S. cerevisiae deletion strains, locus YLR371W, strain rom2, stronger effect = lower value 0.137 | S. cerevisiae deletion strains, locus YLR384C, strain iki3, stronger effect = lower value 0.0849 | S. cerevisiae deletion strains, locus YLR418C, strain cdc73, stronger effect = lower value 0.16 | S. cerevisiae deletion strains, locus YML016C, strain PPZ1, stronger effect = lower value 0.0635 | S. cerevisiae deletion strains, locus YML032C, strain rad52, stronger effect = lower value 0.115 | S. cerevisiae deletion strains, locus YML120C, strain ndi1, stronger effect = lower value 0.0935 | S. cerevisiae deletion strains, locus YML124C, strain tub3, stronger effect = lower value 0.0977 | S. cerevisiae deletion strains, locus YMR058W, strain fet3, stronger effect = lower value 0.0746 | S. cerevisiae deletion strains, locus YMR078C, strain ctf18, stronger effect = lower value 0.11 | S. cerevisiae deletion strains, locus YMR125W, strain sto1, stronger effect = lower value 0.112 | S. cerevisiae deletion strains, locus YMR129W, stronger effect = lower value 0.256 | S. cerevisiae deletion strains, locus YMR205C, strain PFK2, stronger effect = lower value 0.108 | S. cerevisiae deletion strains, locus YMR223W, strain ubp8, stronger effect = lower value 0.108 | S. cerevisiae deletion strains, locus YMR231W, strain pep5, stronger effect = lower value 0.105 | S. cerevisiae deletion strains, locus YMR307W, strain GAS1, stronger effect = lower value 0.145 | S. cerevisiae deletion strains, locus YNL067W, strain RPL9B, stronger effect = lower value 0.0655 | S. cerevisiae deletion strains, locus YNL071W, strain lat1, stronger effect = lower value 0.236 | S. cerevisiae deletion strains, locus YNL183C, strain NPR1, stronger effect = lower value 0.103 | S. cerevisiae deletion strains, locus YNL209W, strain ssb2, stronger effect = lower value 0.0737 | S. cerevisiae deletion strains, locus YNL233W, strain BNI4, stronger effect = lower value 0.073 | S. cerevisiae deletion strains, locus YNL248C, strain rpa49, stronger effect = lower value 0.11 | S. cerevisiae deletion strains, locus YNL250W, strain rad50, stronger effect = lower value 0.0949 | S. cerevisiae deletion strains, locus YNL271C, strain bni1, stronger effect = lower value 0.177 | S. cerevisiae deletion strains, locus YNL298W, strain CLA4, stronger effect = lower value 0.271 | S. cerevisiae deletion strains, locus YNL307C, strain MCK1, stronger effect = lower value 0.115 | S. cerevisiae deletion strains, locus YNL322C, strain KRE1 (second series), stronger effect = lower value 0.128 | S. cerevisiae deletion strains, locus YNL322C, strain KRE1, stronger effect = lower value 0.0647 | S. cerevisiae deletion strains, locus YNR049C, strain mso1, stronger effect = lower value 0.0812 | S. cerevisiae deletion strains, locus YNR052C, strain pop2, stronger effect = lower value 0.0966 | S. cerevisiae deletion strains, locus YOL147C, strain pex11, stronger effect = lower value 0.0953 | S. cerevisiae deletion strains, locus YOR001W, strain rrp6, stronger effect = lower value 0.21 | S. cerevisiae deletion strains, locus YOR061W, strain CKA2, stronger effect = lower value 0.0666 | S. cerevisiae deletion strains, locus YOR069W, strain VPS5, stronger effect = lower value 0.0731 | S. cerevisiae deletion strains, locus YOR070C, strain gyp1, stronger effect = lower value 0.575 | S. cerevisiae deletion strains, locus YOR080W, strain dia2, stronger effect = lower value 0.09 | S. cerevisiae deletion strains, locus YOR083W, strain WHI5, stronger effect = lower value 0.112 | S. cerevisiae deletion strains, locus YOR106W, strain vam3, stronger effect = lower value 0.0906 | S. cerevisiae deletion strains, locus YOR136W, strain idh2, stronger effect = lower value 0.156 | S. cerevisiae deletion strains, locus YOR144C, strain elg1, stronger effect = lower value 0.0898 | S. cerevisiae deletion strains, locus YOR184W, strain ser1, stronger effect = lower value 0.133 | S. cerevisiae deletion strains, locus YOR231W, strain MKK1, stronger effect = lower value 0.14 | S. cerevisiae deletion strains, locus YOR265W, strain rbl2, stronger effect = lower value 0.0593 | S. cerevisiae deletion strains, locus YOR270C, strain vph1, stronger effect = lower value 0.129 | S. cerevisiae deletion strains, locus YOR290C, strain snf2, stronger effect = lower value 0.0939 | S. cerevisiae deletion strains, locus YOR316C, strain cot1, stronger effect = lower value 0.0886 | S. cerevisiae deletion strains, locus YPL051W, strain arl3, stronger effect = lower value 0.0895 | S. cerevisiae deletion strains, locus YPL078C, strain atp4, stronger effect = lower value 0.0936 | S. cerevisiae deletion strains, locus YPL106C, strain sse1, stronger effect = lower value 0.16 | S. cerevisiae deletion strains, locus YPL240C, strain hsp82, stronger effect = lower value 0.0764 | S. cerevisiae deletion strains, locus YPL256C, strain CLN2, stronger effect = lower value 0.15 | S. cerevisiae deletion strains, locus YPR119W, strain clb2, stronger effect = lower value 0.0998 | S. cerevisiae deletion strains, locus YPR141C, strain kar3, stronger effect = lower value 0.235 | S. cerevisiae deletion strains, locus YPR163C, strain tif3, stronger effect = lower value 0.107 | S. cerevisiae deletion strains, locus YPR167C, strain met16, stronger effect = lower value 0.103 | S. cerevisiae deletion strains, strain wtn01, stronger effect = lower value 0.116 | S. cerevisiae strains, strain wild type, stronger effect = lower value 0.0715
inactive: S. cerevisiae deletion strains, locus YOL012C, strain htz1 0.333
